Screens: PubChem BioAssay, several laboratories
Most compounds without a hit are left out; they make up all but 5% or so of the library.
SENP7 inh: SENP7 protease inhibitors, primary screen, biochemical, luminescence, uHTS | actives 1.5% (n = 330,000) | Sentrin-specific protease 7 (Homo sapiens), Q9BQF6 | inhibition, % at 5 µM | recombinant SENP7, Z-RLRGG-aminoluciferin luminescence, 40 min | AID 434973, 2010;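 active means inhibition above about 50% at the single test dose, limit read from the data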;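 further: plate controls were DMSO with enzyme for no effect and no enzyme buffer wells for full effect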
Target sequence (Q9BQF6 706-1050 limits assumed): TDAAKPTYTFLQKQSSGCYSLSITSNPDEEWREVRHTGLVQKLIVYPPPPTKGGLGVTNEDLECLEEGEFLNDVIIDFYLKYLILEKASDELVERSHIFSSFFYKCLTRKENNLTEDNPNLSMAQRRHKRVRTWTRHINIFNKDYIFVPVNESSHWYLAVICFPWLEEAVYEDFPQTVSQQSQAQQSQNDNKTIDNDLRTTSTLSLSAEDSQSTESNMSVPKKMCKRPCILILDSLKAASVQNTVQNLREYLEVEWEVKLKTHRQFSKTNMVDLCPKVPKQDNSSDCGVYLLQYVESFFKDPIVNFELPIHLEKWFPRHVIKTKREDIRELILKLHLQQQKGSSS
SENP8 block-1: human SENP8 protease inhibitors, primary screen, biochemical, fluorescence, Nedd8 protein substrate, uHTS; Sentrin-specific protease 8 (Homo sapiens), Q96LD8; recombinant SENP8; inhibition, % at 20 µM; actives 0.64% (n = 360,000); AID 602440, 2012; in the data active means inhibition mostly above about 40%, no sharp cut-off; inactive means mostly below about 27%
SENP6 inh: SENP6 protease inhibitors, primary screen, biochemical, luminescence, uHTS; Recombinant SENP6 catalytic domain, aminoluciferin luminescence; Sentrin-specific protease 6 (Homo sapiens), Q9GZR1; AID 2599, 2010; actives 1.8% (n = 330,000); inhibition, % at 10 µM;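 active means inhibition above about 50% at the single tested dose, limit read from the data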;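 further: plate controls were DMSO wells with enzyme for no effect and DMSO wells lacking enzyme for full effect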
EBI2 block: EBI2 receptor antagonists, beta-arrestin recruitment, primary screen, cell-based, luminescence, 7a,25-OHC stimulation, uHTS; inhibition, % at 5 µM; G-protein coupled receptor 183 (Homo sapiens), P32249; 7a,25-OHC stimulated; actives 0.81% (n = 360,000); AID 651636, 2012; in the data active means inhibition above about 38%;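 further: enzyme fragment complementation signal reports receptor beta-arrestin coupling in cells; 0% = agonist plus DMSO wells and 100% = wells without agonist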
Target sequence (P32249 whole entry, looked up, the tested form may be a part): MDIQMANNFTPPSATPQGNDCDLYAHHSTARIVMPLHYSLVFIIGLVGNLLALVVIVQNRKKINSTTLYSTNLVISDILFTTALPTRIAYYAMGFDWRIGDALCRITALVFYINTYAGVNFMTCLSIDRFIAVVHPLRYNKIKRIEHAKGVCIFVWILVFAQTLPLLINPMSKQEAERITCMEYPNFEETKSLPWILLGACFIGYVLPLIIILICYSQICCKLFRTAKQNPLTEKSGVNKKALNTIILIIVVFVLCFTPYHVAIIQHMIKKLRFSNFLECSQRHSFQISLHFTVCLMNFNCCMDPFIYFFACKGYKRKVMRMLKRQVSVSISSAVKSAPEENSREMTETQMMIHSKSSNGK
AHR act: AHR activators, primary screen, cell-based, luminescence, luciferase reporter, human; Aryl hydrocarbon receptor (Homo sapiens), P35869; AHR-responsive luciferase reporter cells; activation, % at 5 µM; actives 2.5% (n = 320,000); in the data active means activation above about 47%;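 further: 0% = vehicle wells and 100% = reference agonist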
SENP8 block-2: SENP8 protease inhibitors, primary screen, biochemical, luminescence; Sentrin-specific protease 8 (Homo sapiens), Q96LD8; purified SENP8, Z-RLRGG-aminoluciferin cleavage; inhibition, % at 10 µM; actives 1.2% (n = 330,000); AID 2540, 2010; in the data active means inhibition above about 50%
* marks the source's active call; other numbers are inactive results; i = inactive; x = not tested or not shown.

SMILES | SENP7 inh | SENP8 block-1 | SENP6 inh | EBI2 block | AHR act | SENP8 block-2
NNC(=O)c1sc(-c2ccccc2)cc1N | 3.4 | -404.9 | -5.7 | 21.8 | 65.8* | -1.0
Cc1cc(C)nc(-n2cc(C(=O)c3cc(F)ccc3O)cn2)n1 | 0.3 | -48.0 | 5.5 | 0.0 | 52.8* | 6.6
Cc1ccc(Nc2nnc(SCc3cc(=O)n4ccsc4n3)s2)c(C)c1 | -8.5 | -19.6 | -25.6 | -1.5 | 48.2* | -2.7
O=P(OC1CCCCC1)(OC1CCCCC1)C(O)c1ccccc1 (stereo unspecified) | -5.4 | 34.4 | 2.2 | 4.5 | 0.4 | 2.5
Cc1sc(NC(=O)C2=COCCO2)nc1-c1ccc(Cl)cc1 | -7.5 | 10.3 | -18.1 | 1.7 | 65.2* | 1.7
CSc1nnc(-c2ccccc2Cl)o1 | -0.7 | 15.3 | -15.7 | -2.8 | -1.6 | 1.4
CC1CCCN(C(C(=O)Nc2ccc3c(c2)OCCO3)c2ccccc2)C1 (stereo unspecified) | -4.0 | 11.2 | -3.8 | 10.3 | 0.7 | -3.9
O=c1[nH]cccc1-c1nc2ccccc2[nH]1 | 0.5 | -310.5 | -39.4 | -1.2 | 21.6 | -9.8
O=S(=O)(NCc1ccccc1)[C@@H]1CC2C=CC1C2 (stereo partly specified) | -1.0 | 6.8 | -13.6 | -8.4 | -1.1 | -1.5
COc1ccccc1CCn1c(N)cc(=O)[nH]c1=O | 1.4 | 3.8 | -7.0 | -8.7 | 53.4* | -11.4
COc1ccccc1Nc1nc(N(C)c2ccccc2)nc(N)c1[N+](=O)[O-] | 0.5 | 34.3 | 2.7 | 29.3 | x | -0.9
O=C(CC1NCCc2ccccc21)Nc1ccc(Cl)cc1 (stereo unspecified) | -0.3 | 9.6 | 19.3 | -6.7 | 75.3* | 2.1
O=C(Nc1nccs1)c1ccc(Br)cc1 | 20.4 | 23.8 | 41.0 | -10.2 | 23.5 | 9.3
Cc1ccc(-n2ncc3c(N4CCCC(C)C4)ncnc32)c(C)c1 (stereo unspecified) | 4.4 | 10.0 | 6.9 | -4.1 | 19.0 | 1.1
O=C(c1cnn2c(C(F)(F)F)cc(-c3ccccc3)nc12)N1CCCCC1c1cccnc1 (stereo unspecified) | 0.4 | -170.0 | 5.6 | 11.2 | 50.0* | -2.0
N#CC1=C(N)Oc2cc(N)ccc2C1c1ccsc1 (stereo unspecified) | 11.6 | -21.5 | 1.6 | 0.2 | 84.3* | 3.9
CSC1=NC=C(C#N)C2=NC(c3c(Cl)cccc3Cl)NN12 (stereo unspecified) | x | 51.5* | x | 5.9 | x | x
NC(N)=N/N=C/c1ccccc1OC(F)F | 1.3 | 10.8 | -17.5 | -12.8 | 26.2 | -2.6
O=C(COC(=O)[C@@H]1CCCN1S(=O)(=O)c1ccccc1F)Nc1ccc(OC(F)F)cc1 | 4.5 | -2.2 | -5.2 | -0.7 | -2.1 | 5.0
CC(CCC(C)C(C)(C)C)[C@@H]1CC[C@H]2C3C[C@H](OS(O)(=S)=S)[C@H]4C[C@H](OS(O)(=S)=S)[C@@H](OS(O)(=S)=S)C[C@]4(C)[C@H]3CC[C@]12C (stereo partly specified) (tested in a mixture with another compound) | 7.7 | 1.1 | -2.5 | -12.0 | -2.3 | 53.8*
O=C(O)CN1C(=O)/C(=C2\C(=O)N(Cc3ccccc3Cl)c3ccccc32)SC1=S | x | 22.9 | x | -8.7 | 60.1* | x
Oc1ccc(C=Nc2ccccc2-c2nc3ccccc3[nH]2)cc1 | -8.4 | -327.9 | -11.3 | 11.8 | 73.7* | -14.3
Cn1c(CNc2cccc(Cl)c2)nnc1SCC#N | 3.0 | 1.9 | -19.2 | -6.5 | 21.1 | -3.5
O=C(CCC1CCCC1)NCCS(=O)(=O)N1CCN(c2ccccc2)CC1 | -7.5 | 3.8 | -7.6 | 8.8 | -1.4 | 0.6
Cc1cc(-n2c(SCC(=O)NCCC3=CCCCC3)nc3n[nH]c(C)c3c2=N)ccc1Cl | -5.5 | -2.9 | 7.7 | 25.4 | 53.2* | -5.4
SMILES | SENP7 inh | SENP8 block-1 | SENP6 inh | EBI2 block | AHR act | SENP8 block-2
COc1nnc(-c2ccc(N3CCCCC3)c(NC(C)=O)c2)c2ccccc12 | -0.4 | -67.4 | -18.1 | 3.1 | 77.7* | 1.7
COc1cccc(NC(=S)/C(=C(\[O-])c2ccc(C)c([N+](=O)[O-])c2)[n+]2ccccc2)c1 | 2.6 | 39.4* | 47.4 | -8.1 | 12.0 | 8.7
CC(=O)c1ccc(N2CCN(C(=O)COc3ccc4c(c3)CCC4)CC2)cc1 | -2.1 | -166.5 | -0.5 | 33.6 | 4.0 | 0.9
CCOc1ncccc1C(=O)Nc1ccccc1C(=O)NCc1ccc2c(c1)OCO2 | -2.0 | -9.0 | 1.1 | -3.3 | 3.7 | 11.5
Cc1nn(-c2ccccc2)nc1C(=O)Nc1ccc2[nH]ncc2c1 | -0.8 | 1.5 | -24.5 | 11.1 | 52.4* | 3.4
CNC(=S)N/N=C(\C)c1ccc2c(c1)OCO2 | -6.2 | 4.5 | -15.5 | -3.3 | 72.1* | -7.2
Cc1ccc(/C=N/Nc2nc(C(C)(C)C)cs2)o1 | 1.6 | -15.7 | -2.0 | 14.0 | 50.3* | -3.2
NNC(=O)c1cc(-c2ccccc2)sc1N | 2.1 | -29.7 | -8.0 | 6.2 | 55.9* | -4.3
CCOC(=O)C1(C)C(C(=O)OC)=C(c2ccc(OC)cc2)c2ccccc2N1C(=O)OC (stereo unspecified) | 2.0 | -7.1 | x | 6.4 | x | x
CCOc1ccc(C(=O)Nc2ccccc2-c2ccccc2)cc1Cl | 6.4 | 6.4 | -4.0 | 13.3 | -1.9 | 7.4
COC(=O)[C@H](C)N(Cc1ccc(Cl)c(Cl)c1)S(=O)(=O)CCN1CCCC1 | -1.7 | 11.5 | x | -2.0 | x | x
CCC1Oc2ccccc2N(CC(=O)NC2CCCCC2)C1=O (stereo unspecified) | -4.1 | 17.8 | -17.5 | -3.7 | 0.6 | 11.0
CC(=O)[C@@H]1[C@@H]2C(=O)N(C3CCCCC3)C(=O)[C@@H]2C2c3ccccc3C=CN21 (stereo partly specified) | 29.9 | x | 54.9* | x | 27.0 | 27.6
COCCNC(=O)c1c(N)n(/N=C/c2cccs2)c2nc3ccccc3nc12 | -1.9 | i | -11.4 | 7.0 | 50.0* | 0.2
Clc1ccc(/C=N/NC(=Nc2ccccc2)c2ccccn2)c(Cl)c1 | -5.1 | 30.5 | -18.1 | -17.6 | 13.9 | -12.6
O=C(Nc1ccc2ccccc2c1)c1cccnc1 | 19.2 | 6.3 | 25.6 | 0.1 | 51.7* | -10.7
COc1cc(N/N=C(\C)c2ccc(O)c(C)c2)nc(-c2ccccc2)n1 | -3.4 | -82.0 | -9.0 | 57.5* | 27.2 | 2.0
Clc1ccc(C2=CC(c3ccco3)n3ncnc3N2)cc1 (stereo unspecified) | 0.9 | i | 0.2 | 23.3 | 71.1* | 0.0
Cc1ccc(-c2nc3cnccn3c2Nc2ccc3c(c2)OCO3)o1 | -14.2 | -187.4 | -12.0 | -3.5 | 52.8* | -13.2
CCOC(=O)C1=C(C)NC(C)=C(C(=O)OCC)C1C(=O)OCC(=O)NCc1ccc(F)cc1 | -2.1 | i | 2.0 | 3.4 | 10.4 | 5.0
COc1ccc(NC(=S)N2CCN(CCN3C(=O)c4cccc5cccc(c45)C3=O)CC2)cc1 | 3.5 | -3.2 | 11.3 | 9.9 | 96.9* | -0.7
COc1ccc(Cc2c(-c3ccc(F)cc3)nc3ccc(Cl)cn23)c(C)c1 | x | -189.4 | x | -0.4 | x | x
CCOC(=O)Nc1cc(N)ncn1 | x | 9.5 | x | 5.5 | x | x
COc1ccccc1CNC(=O)C1CC(c2ccccc2[N+](=O)[O-])=NO1 (stereo unspecified) | 2.8 | -9.6 | -9.4 | -1.2 | 24.3 | -4.4
